Laboratory results as given in paper PMC5540273 (PLoS ONE, 2017).

tested on: T1, CDC2L5; conditions: concentration: 1 μM, replicates: in singlicate; n = 1
T1 construct: gene CDK13
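Note: KINOMEscan kinase panel screen.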

SMILES	%Inh [%]
COc1cccc(C(=O)Nc2cccc(Oc3ccc4nc(NC(=O)C5CC5)cn4n3)c2)c1	2
Cl.Cl.NCC(NC(=O)c1cc(-c2ccccc2)c(-c2ccnc3[nH]ccc23)s1)c1ccccc1 (stereo not shown) [GSK1321561]	0
CC(=O)Nc1nc2cnc(Nc3cc(NC(=O)c4cccc(C5(C#N)CC5)c4Cl)ccc3C)nc2s1	17
COc1cccc(NC(=O)NC2CCN(c3ccnc(Nc4cc(OC)c(OC)c(OC)c4)n3)C2)c1 (stereo not shown) [GSK1379763]	0
COc1cc2c(cc1OCCN1CCNCC1)ncc1c3ccc(C#N)cc3[nH]c21	8
CSc1cccc2c(-c3ccncn3)c(-c3ccc(F)cc3)nn12 [GW514786]	0
Cn1cc(-c2ccc3c(c2)CCN3C(=O)Cc2cccc(Cl)c2)c2c(N)ncnc21 [GSK2606590]	0
CCS(=O)(=O)c1ccc(OC)c(Nc2nccc(-c3c(-c4cccc(NC(=O)c5c(F)cccc5F)c4)nn4ncccc34)n2)c1 [GSK326180]	0
CCn1c(-c2nonc2N)nc2c(C#CC(C)(C)O)ncc(OCCCCN)c21.O=C(O)C(F)(F)F.O=C(O)C(F)(F)F [GSK507274]	0
O=C(Nc1cccc(-c2nn3ccccc3c2-c2ccnc(Nc3cccc(C(F)(F)F)c3)n2)c1)c1c(F)cccc1F [GSK292658]	99.3
CN(c1ccc(NC(=O)Nc2cc(C(F)(F)F)ccc2F)cc1)c1ccnc(Nc2ccc(S(N)(=O)=O)cc2)n1 [GW809893]	83
COc1cc(Nc2ncc3c(C)nc(-c4cc5ccccc5[nH]4)n3n2)cc(OC)c1OC [GW869516]	0
Cc1ccc(C)c(NC(=O)NC2CCN(c3ccnc(Nc4ccc(F)cc4)n3)C2)c1 (stereo not shown) [GSK1379720]	0
c1ccc(Oc2ccc(Nc3ccnc4cc(-c5ccc(CNCCN6CCOCC6)o5)ccc34)cc2)nc1 [GW567145]	0
COc1cc(Nc2nccc(-c3c(-c4cccc(NC(=O)c5c(F)cccc5F)c4)nn4ncccc34)n2)cc(OC)c1OC [GSK327238]	0
COc1cc(Nc2nccc(N3CCC(NC(=O)Nc4cccc(C(C)=O)c4)C3)n2)cc(OC)c1OC (stereo not shown) [GSK1379753]	0
Cl.Cl.NCC(NCc1ccc(-c2ccnc3[nH]ccc23)s1)c1ccccc1 (stereo not shown) [GSK1321565]	0
Oc1cc(Nc2ccnc3cc(I)ccc23)ccc1F [GW552771]	0
Cc1ccc(C(=O)Nc2ccc(Nc3ccnc4cc(-c5nccs5)ccc34)cc2O)cc1.Cl [GW494702]	0

SMILES	%Inh [%]
C[C@@H]1CC[C@@H](C(=O)Nc2ccccc2)CN1c1cc(-c2ccc3c(N)n[nH]c3c2)nc(N)n1 [GSK2286062]	0
Nc1ncc(-c2cccnc2)c2scc(-c3ccc4c(c3)CCN4C(=O)Cc3ccccc3)c12 [GSK683281]	0
Cl.c1ccc(-c2ccc3c(Nc4ccc5[nH]ccc5c4)ccnc3c2)nc1 [GW440138]	0
CCn1c(-c2nonc2N)nc2c(C#CC(C)(C)O)nc(OC[C@H](N)c3ccccc3)cc21 [GSK943949]	2
Cn1cc(-c2ccc3c(c2)CCN3C(=O)Cc2cccc(F)c2)c2c(N)ncnc21 [GSK2603358]	0
O=C(Nc1cccc(-c2nn3ncccc3c2-c2ccnc(Nc3ccccc3)n2)c1)c1c(F)cccc1F [GSK198271]	0
COc1cc(Nc2nccc(-c3c(-c4cccc(NC(=O)c5c(F)cccc5F)c4)nn4ccccc34)n2)cc(OC)c1OC [GSK323521]	0
FC(F)(F)c1ccc(/C=C/c2cncnc2Nc2ccc3[nH]c(Cc4ccccc4)nc3c2)cc1 [GW709199]	6
CC(C)(C)c1ccc2nccc(Nc3cccc(O)c3)c2c1 [GW856795]	36
CCc1ccc(-c2ccc3c(c2)-c2c(cnn2C)S(=O)(=O)N3C)cc1	20
COc1cccc(C2=C(Nc3ccc(Cl)c(C(=O)O)c3)C(=O)NC2=O)c1 [SB-390769]	0
NCCCC(NC(=O)c1cc(Br)c(-c2ccnc3[nH]ccc23)s1)c1ccccc1.O=C(O)C(F)(F)F.O=C(O)C(F)(F)F (stereo not shown) [GSK1287544]	0
COC(=O)Nc1nc2ccc(Oc3ccc(NC(=O)Nc4cc(C(F)(F)F)ccc4F)cc3)cc2n1C.Cl [GW692089]	0
CC(C)c1nc(-c2cccc(NS(=O)(=O)c3c(F)cccc3F)c2F)c(-c2ccnc(Nc3ccc(N4CCOCC4)nc3)n2)s1 [GSK2008607]	84
COCCOCCOc1cc2ncc3c4ccc(C#N)cc4[nH]c3c2cc1OC	0
Fc1ccc(-c2ncn(C3CCNCC3)c2-c2ccnc(Oc3ccc(-c4ccccc4)cc3)n2)cc1 [SB-245391]	43
c1ccc(-c2cnc3nccnn23)cc1 [AH20685]	0
COc1cccc(-c2ccc3c(NC(=O)C4CC4)n[nH]c3n2)c1 [SB-710903]	0
